# Reference: PubChem BioAssay AID1159580 (chemical genetic matrix, 2015)
# The campaign covered roughly 5,500 compounds. About 2,000 (36%) were called active. Inconclusive results (about 18%) are left out. This is one part of the list. Unmarked numbers belong to inactive results. No stated cut-off is given here; in the data, active means normalized growth mostly below about 0.91 (no sharp cut-off); inconclusive means no clear call, values can overlap the other calls; inactive means mostly above about 0.92.
# Test: chemical genetic growth profiling, strain panel (AID 1159580);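 further: tested at 20 µM; growth read once vehicle control cultures reached saturation at 30 °C; 1 = growth at the plate median or of vehicle wells; lower values mean less growth of the strain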
# Conditions: growth OD
# [1] = S. cerevisiae deletion strains, locus YAL013W, strain DEP1, hits give low values
# [2] = S. cerevisiae deletion strains, locus YAL040C, strain CLN3, hits give low values
# [3] = S. cerevisiae deletion strains, locus YCL061C, strain MRC1 (second series), hits give low values
# [4] = S. cerevisiae deletion strains, locus YDR363W, strain ESC2, hits give low values
# [5] = S. cerevisiae deletion strains, locus YER002W, strain NOP16, hits give low values
# [6] = S. cerevisiae deletion strains, locus YJR075W, strain HOC1, hits give low values
# [7] = S. cerevisiae deletion strains, locus YMR307W, strain GAS1, hits give low values
# [8] = S. cerevisiae deletion strains, locus YNL153C, strain GIM3, hits give low values
# [9] = S. cerevisiae deletion strains, locus YNL175C, strain NOP13, hits give low values
# [10] = S. cerevisiae deletion strains, locus YNL197C, strain WHI3, hits give low values
# [11] = S. cerevisiae deletion strains, locus YNL224C, strain SQS1, hits give low values
# [12] = S. cerevisiae deletion strains, locus YNL322C, strain KRE1, hits give low values
# [13] = S. cerevisiae deletion strains, locus YOR083W, strain WHI5 (second series), hits give low values
# [14] = S. cerevisiae deletion strains, locus YPL055C, strain LGE1, hits give low values
# [15] = S. cerevisiae deletion strains, locus YBR229C, strain ROT2, hits give low values
# [16] = S. cerevisiae deletion strains, locus YDL101C, strain DUN1, hits give low values
# [17] = S. cerevisiae deletion strains, locus YDR150W, strain NUM1, hits give low values
# [18] = S. cerevisiae deletion strains, locus YEL061C, strain CIN8, hits give low values
# [19] = S. cerevisiae deletion strains, locus YGR078C, strain PAC10, hits give low values
# [20] = S. cerevisiae deletion strains, locus YHR030C, strain SLT2, hits give low values
# [21] = S. cerevisiae deletion strains, locus YHR087W, strain rtc3, hits give low values
# [22] = S. cerevisiae deletion strains, locus YJR043C, strain POL32, hits give low values
# [23] = S. cerevisiae deletion strains, locus YLR039C, strain RIC1, hits give low values
# [24] = S. cerevisiae deletion strains, locus YLR058C, strain SHM2 (second series), hits give low values
# [25] = S. cerevisiae deletion strains, locus YLR085C, strain ARP6, hits give low values
# [26] = S. cerevisiae deletion strains, locus YLR262C, strain YPT6, hits give low values
# [27] = S. cerevisiae deletion strains, locus YML094W, strain GIM5, hits give low values
# [28] = S. cerevisiae deletion strains, locus YMR219W, strain ESC1, hits give low values
# [29] = S. cerevisiae deletion strains, locus YMR263W, strain SAP30, hits give low values
# [30] = S. cerevisiae deletion strains, locus YNL298W, strain CLA4 (second series), hits give low values
# [31] = S. cerevisiae deletion strains, locus YNR030W, strain Alg12, hits give low values
# [32] = S. cerevisiae deletion strains, locus YPL241C, strain CIN2, hits give low values
# [33] = S. cerevisiae deletion strains, locus YPR135W, strain CTF4, hits give low values
# [34] = S. cerevisiae deletion strains, locus YGR229C, strain SMI1, hits give low values
compound,measurement,setting,value
N[C@@H](Cn1ccc(=O)[nH]c1=O)C(=O)O,normalized growth,[1],0.988
same,normalized growth,[2],1.06
same,normalized growth,[3],1
same,normalized growth,[4],1
same,normalized growth,[5],0.995
same,normalized growth,[6],0.97
same,normalized growth,[7],0.978
same,normalized growth,"S. cerevisiae deletion strains, locus YNL128W, strain TEP1, hits give low values",1
same,normalized growth,[8],1.03
same,normalized growth,[9],0.995
same,normalized growth,[10],1
same,normalized growth,[11],1.01
same,normalized growth,[12],0.975
same,normalized growth,[13],1.01
same,normalized growth,[14],0.998
CCOC(=O)c1ccc(Oc2ncc(C(F)(F)F)cc2Cl)cc1,normalized growth,[1],1.04
same,normalized growth,[15],0.995
same,normalized growth,[16],0.957
same,normalized growth,[17],1
same,normalized growth,[18],0.996
same,normalized growth,[19],0.993
same,normalized growth,[20],0.829
same,normalized growth,[21],0.987
same,normalized growth,[22],0.98
same,normalized growth,[6],0.917
same,normalized growth,[23],0.889
same,normalized growth,[24],0.975
same,normalized growth,[25],1.08
same,normalized growth,[26],0.862
same,normalized growth,[27],1.04
same,normalized growth,[28],0.992
same,normalized growth,[29],0.988
same,normalized growth,[7],0.68
same,normalized growth,[8],1.01
same,normalized growth,[30],0.985
same,normalized growth,[12],0.986
same,normalized growth,[31],0.974
same,normalized growth,[14],1.08
same,normalized growth,[32],0.862
same,normalized growth,[33],1.17
O=C(Cc1ccc(Cl)c(Cl)c1)N1CCCCC1CN1CCCC1 (centres undefined),normalized growth,[2],0.982
same,normalized growth,[3],1
same,normalized growth,[17],1.01
same,normalized growth,[4],1.01
same,normalized growth,[5],0.999
same,normalized growth,[19],1.01
same,normalized growth,[34],1.03
same,normalized growth,[7],0.999
same,normalized growth,[8],1.09
same,normalized growth,[9],1.02
same,normalized growth,[10],1.03
same,normalized growth,[11],0.999
same,normalized growth,[12],1.05
same,normalized growth,[13],1.05
same,normalized growth,[14],1.01
CCOC(=O)c1ccc(N2CC3CCCCN3C2c2ccc(Cl)c(Cl)c2)cc1 (centres undefined),normalized growth,[1],0.989
same,normalized growth,[15],0.974
same,normalized growth,"S. cerevisiae deletion strains, locus YCL061C, strain MRC1, hits give low values",0.991
same,normalized growth,[16],1
same,normalized growth,"S. cerevisiae deletion strains, locus YDL134C, strain PPH21, hits give low values",1.01
same,normalized growth,[17],0.992
same,normalized growth,[18],0.993
same,normalized growth,[19],0.992
same,normalized growth,[34],1
same,normalized growth,[20],0.971
same,normalized growth,[21],0.992
same,normalized growth,"S. cerevisiae deletion strains, locus YJL187C, strain SWE1, hits give low values",0.982
same,normalized growth,[22],1.01
same,normalized growth,[6],0.998
same,normalized growth,[23],0.889
same,normalized growth,[24],0.997
same,normalized growth,[25],0.97
same,normalized growth,[26],0.744 (active)
same,normalized growth,[27],0.972
same,normalized growth,[28],0.984
same,normalized growth,[29],0.976
same,normalized growth,[8],0.997
same,normalized growth,[30],1.02
same,normalized growth,[12],1
same,normalized growth,[31],0.997
same,normalized growth,[14],0.922
same,normalized growth,[32],0.987
same,normalized growth,[33],0.893
same,normalized growth,"S. cerevisiae strains, strain wild type, hits give low values",1.01
